# BAZ2B block – BAZ2B (human) inhibition | Q9UIF8 | 4.4% of 360,000 active | Potency, µM (top dose mostly 114 µM), for the others: at the highest dose activity change, negative = inhibition, actives largely listed as inhibitors | AlphaScreen BAZ2B-H3K14Ac peptide displacement; note: potency is the fitted concentration of half-maximal effect; % is set by controls: 0 for no effect and ±100 for the full control effect; nearly all actives have a fitted effect of over 60% in size
#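 Protein-peptide AlphaScreen: BAZ2B 50 nM, b-H3K14Ac 50 nM, 1x PBS pH 7.4 + 0.01% Tween-20. Preincubation 30 min RT; cpd 30 min RT (top 110 uM); beads 20 min RT, light-protected.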
# GCN5L2 inh – blocks human GCN5L2 histone acetyltransferase | Q92830 | GCN5L2 HAT assay, ThioGlo1 CoA-SH fluorescence | Potency, µM (highest dose often 58.9 µM), without a hit: at the top dose activity change, negative = inhibition, hits mostly inhibitors | 0.21% of 390,000 active | AID 504327; note: potency is the fitted concentration of half-maximal effect; % is set by controls: 0 for no effect and ±100 for the full control effect
# Target sequence (Q92830 whole entry, looked up): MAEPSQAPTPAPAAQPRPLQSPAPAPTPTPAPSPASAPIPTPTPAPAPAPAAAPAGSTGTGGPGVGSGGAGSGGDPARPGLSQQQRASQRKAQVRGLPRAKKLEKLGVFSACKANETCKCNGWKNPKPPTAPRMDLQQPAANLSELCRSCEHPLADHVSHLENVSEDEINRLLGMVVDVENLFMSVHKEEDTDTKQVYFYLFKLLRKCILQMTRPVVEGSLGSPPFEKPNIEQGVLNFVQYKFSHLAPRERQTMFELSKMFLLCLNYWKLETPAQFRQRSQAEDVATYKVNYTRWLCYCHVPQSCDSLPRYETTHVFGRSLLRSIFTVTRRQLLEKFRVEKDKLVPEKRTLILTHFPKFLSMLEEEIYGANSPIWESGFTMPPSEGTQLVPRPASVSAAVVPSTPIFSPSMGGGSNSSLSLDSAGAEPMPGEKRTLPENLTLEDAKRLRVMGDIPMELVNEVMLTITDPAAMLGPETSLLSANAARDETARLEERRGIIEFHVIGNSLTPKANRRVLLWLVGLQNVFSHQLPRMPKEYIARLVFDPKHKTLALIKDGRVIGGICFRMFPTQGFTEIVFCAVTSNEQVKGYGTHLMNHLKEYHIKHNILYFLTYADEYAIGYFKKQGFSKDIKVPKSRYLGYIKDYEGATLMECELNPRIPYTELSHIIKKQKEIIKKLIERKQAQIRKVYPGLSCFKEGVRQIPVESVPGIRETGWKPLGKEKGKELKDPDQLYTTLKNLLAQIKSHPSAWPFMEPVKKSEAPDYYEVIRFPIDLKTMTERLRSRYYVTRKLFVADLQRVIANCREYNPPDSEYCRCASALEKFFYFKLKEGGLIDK
#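 qHTS, 1536-well. 20nM enzyme, pH 7.5 HEPES/EDTA/Tween-20 buffer; 15 min compound preinc., RT. Start: 75uM H3(1-25), 70uM AcCoA, 50uM ThioGlo1. Read Ex340/Em540 at t=0 (autofluorescence flag) and t=20 min.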
# JMJD2A Tudor inh – inhibitors of human JMJD2A Tudor domain. AlphaScreen JMJD2A-Tudor / H3K4me3 peptide binding. Potency, µM (series often up to 114 µM), for the others: at the highest dose activity change, negative = inhibition, hits mostly inhibitors. 4.4% of 390,000 active. O75164; note: potency is the fitted concentration of half-maximal effect; % is set by controls: 0 for no effect and ±100 for the full control effect; nearly all actives have a fitted effect of over 50% in size
# HP1b binding inh – blocks HP1-beta chromodomain binding to methylated histone tails | AlphaScreen HP1-beta / biotin-H3K9me3 peptide binding | Potency, µM (titrated, usually from 114 µM), for inactives: at the top dose activity change, negative = inhibition, most hits filed as inhibitors | 0.56% of 390,000 active | AID 540317; note: potency is the fitted concentration of half-maximal effect; nearly all actives have a fitted effect of over 70% in size
#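 AlphaScreen: HP1-beta (50 nM) preformed 30 min with biotin-H3(1-18)K9me3 peptide (50 nM) in PBS pH 7.4, 0.01% Tween-20. Compound added for 30 min at RT, then streptavidin donor/nickel chelate acceptor beads (10 ug/mL) for 30 min.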
# PI5P4K alpha inh – blocks human PI5P4K alpha kinase activity. max response, %. P48426. PI5P4Kalpha enzyme, ADP-Glo luminescence, 60 min; stronger effect = lower value. 1.2% of 330,000 active; active = max response of -50% or lower; inconclusive = between -30% and -50%; inactive = -30% or higher; note: value at the top dose of about 77 µM; % is set by controls: 0 for no effect and ±100 for the full control effect
#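 Compounds were pin-transferred onto PI5P4Kalpha and substrate in HEPES pH 7.4 buffer with EGTA, CHAPS and 5% DMSO. ATP (5 microM final) started the reaction, which ran 60 minutes at room temperature before ADP-Glo detection.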
# PLK1 PBD inh – blocks phosphopeptide binding to human PLK1 polo-box domain. P53350. 2.8% of 360,000 active. Potency, µM, for the others: max response, negative = inhibition, most hits filed as inhibitors. Plk1 PBD binding of FITC phosphopeptide, fluorescence polarization. AID 720504; note: potency is the fitted concentration of half-maximal effect; series mostly up to about 57 µM; % is set by controls: 0 for no effect and ±100 for the full control effect; nearly all actives have a fitted effect of over 65% in size
# TbPYK inh – Trypanosoma brucei pyruvate kinase inhibition, cherry-pick confirmation; shares compounds with PLK1 PBD inh; recombinant TbPYK, Kinase-Glo ATP luminescence; Potency, µM (highest dose often 76.9 µM), inactives show at the top dose activity change, negative = inhibition, most hits filed as inhibitors; 67% of 890 active; AID 720569; note: potency is the fitted concentration of half-maximal effect; % is set by controls: 0 for no effect and ±100 for the full control effect; nearly all actives have a fitted effect of over 70% in size
# TbPYK orthogonal – inhibits T. brucei pyruvate kinase in orthogonal ADP-Glo assay; shares compounds with PLK1 PBD inh; recombinant TbPYK, ADP-Glo luminescence, 60 min; Potency, µM (series often up to 76.9 µM), for the others: at the highest dose activity change, negative = inhibition, usual class: inhibitors; 62% of 890 active; AID 720584; note: potency is the fitted concentration of half-maximal effect; % is set by controls: 0 for no effect and ±100 for the full control effect; nearly all actives have a fitted effect of over 75% in size
# Starred values were filed as active, the others as inactive; ? = inconclusive; / = no result shown; [ ] = another dose, or the depositor's remark. Shown are actives, neighbours in structure and some others; about 7% of the full set was active somewhere. Unless noted, calls come from the whole dose curve; as a rule, active = well fitted curve in the direction sought with a large enough effect; inconclusive = small, poorly fitted or top-dose-only effect, or another doubt; inactive = no such curve, though single readings can be large; an effect the other way counts as inactive or inconclusive.
SMILES,BAZ2B block,GCN5L2 inh,JMJD2A Tudor inh,HP1b binding inh,PI5P4K alpha inh,PLK1 PBD inh,TbPYK inh,TbPYK orthogonal
CC(C)C[C@H](NC(=O)[C@H](Cc1ccccc1)NC(=O)CNC(=O)[C@H](C)NC(=O)[C@@H](N)Cc1ccc(O)cc1)C(=O)O,/,7%,/,/,/,/,/,/
O=C1NC(=S)NC(=O)C1C/C=C/c1ccccc1,1%,4%,79µM*,-22%,/,11µM*,8.9µM*,11µM*
COc1cccc(N2C(=O)/C(=C/c3ccc(C)o3)C(=O)NC2=S)c1,50µM*,-20%,22µM*,?,-59*,2.7µM*,16µM*,28µM*
Cn1c(O)c(/C=C2\C=c3ccccc3=NC2=O)c(=O)n(C)c1=O,2%,-5%,4%,45%,-8,?,?,16%
CCN(CC)c1ccc(/C=C2\C(=O)NC(=O)N(CC3CCCO3)C2=O)cc1 (stereo unspecified),?,-5%,-27%,4%,-18,?,/,/
CCCCCCCCCCCCCCCCOC[C@@H](COP(=O)([O-])OCC[N+](C)(C)C)OC(C)=O,/,10%,/,/,/,/,/,/
CC1CC(OP(O)(=S)c2ccc(N(C)C)cc2NC(=O)c2cccs2)CC(C)(C)C1 (stereo unspecified),50µM*,-29%,56µM*,?,-18,6µM*,28µM*,28µM*
CC(C)=CC1C(C(=O)OCc2coc(Cc3ccccc3)c2)C1(C)C (stereo unspecified),/,-9%,/,/,/,/,/,/
Oc1ccc2c3c1O[C@H]1c4c(c5ccccc5n4Cc4ccccc4)C[C@@]4(O)C(C2)N(CC2CC2)CC[C@]314,/,-7%,/,/,/,/,/,/
CCCN1CCO[C@@H]2c3cc(O)ccc3OC[C@@H]21,/,-17%,/,/,/,/,/,/
Cc1ccc(-c2nc(N3CCOCC3)s[n+]2-c2ccccc2)cc1,?,?,8.9µM*,?,-69*,6µM*,0.22µM*,0.56µM*
COCCCNC(=O)Cn1cc(/C=C2\C(=O)NC(=O)N(c3ccccc3F)C2=O)c2ccccc21,-30%,4%,-11%,34%,-4,?,/,/
CN(C)c1ccc(/C=C/c2cc[n+](C)c3ccccc23)cc1,79µM*,38%,22µM*,45µM*,-26,-4%,?,2%
Cc1ccc(OCCOc2cccc(C=C3C(=O)NC(=O)NC3=O)c2)cc1,?,32%,?,15%,-78*,2.7µM*,?,?
COc1ccc(N2C(=O)NC(=O)/C(=C/c3ccc([N+](=O)[O-])s3)C2=O)cc1,40µM*,-15%,56µM*,?,-77*,3µM*,6.3µM*,13µM*
COCCCNC(=S)NNC(=O)c1ccc(C(C)(C)C)cc1,-2%,-32%,-7%,52%,2,7%,/,/
Cc1o[nH]c(=O)c1C[C@H](N)C(=O)O,/,0%,/,/,/,/,/,/
O=C(Oc1ccccc1)N1CCC[C@@]2(CCN(Cc3cc(C(F)(F)F)cc(C(F)(F)F)c3)C2)C1,/,-9%,/,/,/,/,/,/
O=C1NC(=O)N(c2ccccc2F)C(=O)/C1=C/c1ccc(Sc2nc3ccccc3[nH]2)o1,32µM*,?,22µM*,?,-86*,?,14µM*,16µM*
COC(=O)[C@]12C(=O)C(C)=C(O)[C@@]1(C)C(C)=CC1[C@@]34CC[C@@H](OC(C)=O)C(C)(C)C3C(C[C@]12C)OC4=O (stereo partly specified),-18%,-9%,8%,51%,-9,-6%,/,/
COc1ccc(N2C(=O)/C(=C/c3ccc(N(C)C)o3)C(=O)NC2=S)cc1,?,-7%,-6%,30%,0,106%,?,?
N#CCCn1cc(C=C2C(=O)NC(=O)NC2=O)c(-c2ccccc2)n1,4%,-3%,2%,59%,-19,2.7µM*,16µM*,32µM*
CN(CCc1cnn(C)c1)C(=O)C1CCC(=O)N(CC2CCCCC2)C1 (stereo unspecified),2%,?,0%,21%,8,-3%,/,/
COc1ccc(N2C(=O)/C(=C/C=C/c3ccccc3[N+](=O)[O-])C(=O)NC2=S)cc1,50µM*,?,13µM*,25µM*,-91*,1.3µM*,11µM*,25µM*
COc1ccc(CN2C(=O)NC(=O)/C(=C\c3ccco3)C2=O)cc1,28µM*,?,45µM*,?,-77*,1.2µM*,28µM*,?
SMILES,BAZ2B block,GCN5L2 inh,JMJD2A Tudor inh,HP1b binding inh,PI5P4K alpha inh,PLK1 PBD inh,TbPYK inh,TbPYK orthogonal
C=CCN1C(=O)NC(=O)/C(=C\c2ccc(-c3ccccc3[N+](=O)[O-])o2)C1=O,79µM*,-11%,?,5%,-53*,1.5µM*,10µM*,25µM*
O=C1NC(=O)N(Cc2ccc(F)cc2)C(=O)/C1=C\c1ccc([N+](=O)[O-])s1,35µM*,?,20µM*,?,-79*,2.7µM*,14µM*,16µM*
C=CCN1C(=O)/C(=C/c2cccs2)C(=O)NC1=S,?,29%,79µM*,-7%,-86*,5.3µM*,22µM*,35µM*
O=C1NC(=S)N(c2ccc(F)cc2)C(=O)/C1=C/c1ccccc1O,0%,4%,-3%,31%,-1,-29%,/,/
O=Nc1c(-c2ccccc2)n(O)[n+]([O-])c1-c1ccccc1,/,/,/,/,0,?,/,/
Cc1cccc(-n2nc(C)c(C(=O)N3CCN(c4ccccc4)CC3)c2-n2cccc2)c1,?,2%,?,-5%,/,/,/,/
O=C1NC(=O)N(c2ccccc2)C(=O)/C1=C/c1ccoc1,?,1%,-14%,23%,?,5.3µM*,?,-28%
O=C1C(Cl)=CC(=Nc2ccc(O)cc2)C=C1Cl,32µM*,-12%,45µM*,14µM*,-98*,27µM*,16µM*,?
O=C1NC(=S)N(c2ccccc2)C(=O)/C1=C/c1ccco1,20µM*,?,3.2µM*,2.8µM*,-87*,3µM*,11µM*,16µM*
C[N+]1(C)[C@@H]2CC(OC(=O)[C@@H](CO)c3ccccc3)C[C@@H]1[C@H]1O[C@H]12 (stereo partly specified),/,14%,/,/,/,/,/,/
O=C1NC(=O)N(CCc2ccc(F)cc2)C(=O)/C1=C/c1ccco1,10µM*,28µM*,40µM*,35µM*,-75*,1.1µM*,32µM*,?

# Screens as filed in PubChem.
